Measured values as given in PubChem BioAssay AID588474 (The Scripps Research Institute Molecular Screening Center, 2011).
A number with no mark means an inactive call. Active and inactive are the calls of the source.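 The calls were made as follows: active = inhibition of at least 75% in the gel-based probe competition assay; inactive = inhibition below 75%.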

The molecules below were run against Platelet-activating factor acetylhydrolase (Mus musculus) (UniProt Q60963) (assay: recombinant plasma PAF acetylhydrolase inhibition – biochemical, gel-based competitive ABPP, fluorescence, orthogonal assay, late-stage follow-up (AID 588474)). Conditions: recombinant mouse pPAFAH, FP-Rh fluorescence, at 5 µM, stronger effect = higher value.
Platelet-activating factor acetylhydrolase (Mus musculus), sequence (Q60963 whole entry, looked up): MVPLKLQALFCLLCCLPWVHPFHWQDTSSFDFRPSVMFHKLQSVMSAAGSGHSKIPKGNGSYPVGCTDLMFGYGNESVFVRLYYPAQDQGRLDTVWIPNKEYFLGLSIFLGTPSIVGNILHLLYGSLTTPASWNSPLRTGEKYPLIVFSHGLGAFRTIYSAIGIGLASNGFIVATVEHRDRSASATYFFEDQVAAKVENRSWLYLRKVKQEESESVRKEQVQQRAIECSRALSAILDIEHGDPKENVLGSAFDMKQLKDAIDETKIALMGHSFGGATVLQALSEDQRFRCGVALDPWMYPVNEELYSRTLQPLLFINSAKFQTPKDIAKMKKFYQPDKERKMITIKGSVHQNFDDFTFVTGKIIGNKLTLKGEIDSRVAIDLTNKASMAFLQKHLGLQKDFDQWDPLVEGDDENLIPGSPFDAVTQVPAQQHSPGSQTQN

Row | Structure (SMILES) | inhibition
1 | NCCc1ccc(S(=O)(=O)F)cc1 | 16%
2 | O=C(c1cccs1)c1cn(Cc2ccccc2Cl)c2ccccc12 | 43%
3 | O=C(Oc1ccc([N+](=O)[O-])cc1)N1CCC(N2CCCCC2)CC1 | 84% (active)
4 | Cc1cc(C(=O)CS(=O)(=O)c2ccccc2)cc(C)c1OC(=O)N(C)C | 36%
5 | N#Cc1ccccc1Cn1cc(C(=O)c2ccccc2F)c2ccccc21 | 8%
6 | CN(C)C(=O)Oc1noc2cc(Cl)ccc12 | 99% (active)
7 | N#Cc1ccccc1Cn1cc(C(=O)c2cccs2)c2ccccc21 | 44%
8 | O=C(c1ccco1)c1cn(Cc2ccccc2Cl)c2ccccc12 | 9%
9 | CN1C[C@H](CNC(=O)OCc2ccccc2)C[C@@H]2c3cccc4c3c(cn4C)C[C@H]21 | 15%
